Data on 101 compounds can be found in PubChem BioAssay AID784 (The Scripps Research Institute Molecular Screening Center, 2007).

Each structure is given as a SMILES string. About 130 (0.43%) of roughly 30,000 compounds were called active. Many of the other results were omitted from the sample, so actives are more common in it than they were. Unmarked numbers belong to inactive results. No stated cut-off is given here; in the data, active means activation above about 65%; inactive means the rest.

Chain of Lysosomal acid glucosylceramidase (Homo sapiens) (P04062 whole entry L483P): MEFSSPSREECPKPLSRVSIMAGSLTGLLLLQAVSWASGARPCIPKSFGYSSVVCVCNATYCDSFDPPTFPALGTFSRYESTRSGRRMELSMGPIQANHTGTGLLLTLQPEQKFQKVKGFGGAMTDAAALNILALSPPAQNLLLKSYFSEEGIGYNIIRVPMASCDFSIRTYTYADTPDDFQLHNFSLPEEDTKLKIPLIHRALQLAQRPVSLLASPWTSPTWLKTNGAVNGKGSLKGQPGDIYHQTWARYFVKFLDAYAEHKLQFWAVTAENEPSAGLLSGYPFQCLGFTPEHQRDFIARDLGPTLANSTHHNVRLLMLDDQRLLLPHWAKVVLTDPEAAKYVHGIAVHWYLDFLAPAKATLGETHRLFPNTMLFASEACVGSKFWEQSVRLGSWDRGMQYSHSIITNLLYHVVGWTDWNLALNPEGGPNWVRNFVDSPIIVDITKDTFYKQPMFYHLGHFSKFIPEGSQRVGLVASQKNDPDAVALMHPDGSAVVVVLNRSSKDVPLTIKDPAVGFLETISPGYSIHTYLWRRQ

The assay addresses Lysosomal acid glucosylceramidase (Homo sapiens) (UniProt P04062). Put plainly: GBA activity enhancers in patient fibroblasts, primary screen, cell-based (AID 784).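 Further: 0% = vehicle wells and 100% = positive control wells.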 As to conditions: L444P Gaucher fibroblasts, 4-MU-glucoside fluorescence, 3 days; at 10 µM; active compounds read high.
For `Cc1ccc(C(=O)NC2CC(C)(C)NC(C)(C)C2)c(C)c1`, the activation was -52.5%.
As to `Cc1nnc(NC2=NCCCCC2)o1`, the activation is 8.3%.
In the case of `CCOC(=O)c1c(NC(=O)CCC(=O)NCc2ccco2)sc2c1CCCC2` it was -3.62%.
The value for `COc1cc2c(cc1OC)C(c1ccncc1)CC(=O)N2` (stereo unspecified) was -30.8%; that for `O=C(Nc1ccc2c(c1)OCCO2)C1CCCN(c2ncccn2)C1` (stereo unspecified) was -35.2%; that for `NC(CSC12CC3CC(CC(C3)C1)C2)C(=O)O` (stereo unspecified) was -2.09%.
The value for `Cn1c(SCC(=O)c2cccs2)nnc1-c1ccco1` was -23%; that for `Cc1cc(OCCN2CCCC2)ccc1C(C)C` was -12.4%; that for `CCOC(=O)c1cc(-c2nnc(-c3cc(OC)c(OC)c(OC)c3)o2)c(C)nc1C` was -21.7%.
Consider `Cc1ccc(-c2nc(COC(=O)c3c(C)noc3C)cs2)cc1`, for which the activation was 4.07%.
In the case of `CCc1cc(=O)oc2cc(C)cc(OC(C)C(=O)O)c12` (stereo unspecified) it was 12.8%.
The value for `COC(=O)c1cn(-c2ccccc2)nc1-c1cccnc1` was 64.9%.
In the case of `CC(C)Cn1c(N)c(C(=O)NCc2cccs2)c2nc3ccccc3nc21` it was 73.7% (active); in that of `CC1=CC(C)(C)N(C(=O)CSc2nccn2C)c2cc(C)ccc21`, -9.35%.
For the compound `Cc1c(NC(=O)Nc2ccccc2Cl)sc(=S)n1C`, the activation is -15.8%.
In the case of `CCCc1nc(SCC(=O)Nc2ccccc2OC)c2c(=O)n(C)c(=O)n(C)c2n1` it was -10.4%; in that of `O=C(Cn1cc(C(=O)c2cccs2)c2ccccc21)NCc1cccs1`, 5.52%.
Turning to `CCN(C(=O)CSc1ncn[nH]1)c1cccc2ccccc12`, the activation is 4.77%.
In the case of `Cc1c(C(=O)OCc2cc(=O)n3cc(Br)ccc3n2)oc2ccccc12` it was 23%; in that of `CCOC(=O)C1=C(C)NC(C)=C(C(=O)OCC)C1C1=COCCO1`, -5.96%.
The value for `CCn1c(COc2cccc(OC)c2)nnc1SCC(=O)N1CCOCC1` was 2.04%.
Regarding `CC1CC(c2ccccc2)n2nc(NC(=O)c3cccs3)nc2N1` (stereo unspecified), the activation was -23.6%.
The value for `COc1ccccc1OCCC(=O)OCC(=O)NC(=O)NC(C)(C)C` was 4.86%; that for `C=CCn1c(SCc2cc(C(=O)OC)c(C)o2)nnc1-c1ccncc1` was 31.7%; that for `COc1ccc(CCn2nnnc2C(c2ccccc2)N2CCN(C)CC2)cc1OC` (stereo unspecified) was -1.68%.
The value for `Cc1cc(C)c2c(c1)cc(C)c1nnc(SCC(=O)Nc3cc(C)on3)n12` was -30.3%.
The value for `Cc1c(C)c2cc3c4c(oc3c(C)c2oc1=O)CCCC4` was 102% (active); that for `CC(=O)c1ccc(-n2nnnc2SCC(=O)N2CCN(C(=O)c3ccco3)CC2)cc1` was -18.5%; that for `CCOCCCNS(=O)(=O)Cc1ccccc1` was 6.43%.
For the compound `COc1ccccc1C(=O)Oc1ccc(N2C(=O)CCC2=O)cc1`, the activation was 4.62%.
The value for `Cn1cccc1C(=O)NC(=O)COC(=O)Cc1coc2ccc3ccccc3c12` was -54.5%; that for `COc1c(C)cccc1C(=O)Nc1cc(Cl)ccc1N1CCOCC1` was -42.8%.
In the case of `CCN1C(=O)CS/C1=N\c1nccs1` it was -12.6%; in that of `COc1ccc(Cn2c(=O)sc3ccccc32)cc1OC`, -6.04%.
The value for `CCOc1ccccc1-n1c(SCC(=O)N2CCCC2)nnc1-c1ccoc1C` was 0.64%; that for `Clc1cccc(Cl)c1Cn1nnc(-c2cccs2)n1` was 10.2%; that for `O=C(NCc1cccnc1)c1cn(-c2ccccc2)nc1-c1cccs1` was -15.4%.
Take `CCCOc1cccc(C(=O)Nc2nnn(CCC)n2)c1`: the activation is -14.1%.
The value for `COC(=O)c1cn(CC(=O)NCc2cccs2)c2ccccc12` was -8.81%.
The value for `O=C1CN(C(=O)COC(=O)C2CC(=O)N(Cc3ccco3)C2)c2ccccc2N1` (stereo unspecified) was 4.58%; that for `O=C(Nc1nc2cc3c(cc2s1)OCCO3)c1cccc(S(=O)(=O)N2CCOCC2)c1` was 0.12%.
In the case of `COc1ccc(S(=O)(=O)N(CCCN2CCCC2=O)Cc2cc3c(C)ccc(C)c3[nH]c2=O)cc1` it was -24.5%; in that of `CCCn1c(SCC(=O)N2CCc3ccccc32)nnc1-c1ccncc1`, -11%; in that of `CC1CCCC(NC(=O)CSc2nccn2C)C1C` (stereo unspecified), -8.08%.
In the case of `Cc1cccc(OCc2nnc(SCn3nnc4ccccc4c3=O)o2)c1`, the activation is 4.49%.
In the case of `c1ccc(-c2nnc(SCc3nc4ccccc4[nH]3)o2)cc1` it was -6.36%; in that of `CC(=NC1CCN(Cc2ccccc2)CC1)c1c(O)[nH]c(=O)[nH]c1=O`, -6.5%; in that of `COc1ccc(CNC2CCCCC2)cc1`, -12%.
The value for `COCCCNC(=O)Cn1cc(C(=O)C2CC2)c2ccccc21` was 72.8% (active); that for `COc1ccc(-c2csc(N3CCN(Cc4ccc5c(c4)OCO5)CC3)n2)cc1` was -17.4%; that for `Cc1cc(C)c(S(=O)(=O)NCCCN2CCOCC2)cc1Br` was 17.8%.
On to `CCC(C)n1[nH]c(=O)cc1N` (stereo unspecified), for which the activation was 4.55%.
In the case of `Cc1ccc(NC(=O)CS(=O)CC(=O)N(c2ccccc2)C(C)C(=O)NC2CCCC2)cc1` (stereo unspecified) it was 0.43%; in that of `COc1ccccc1CNCc1cccs1`, -7.11%.
In the case of `CCOc1ccc(N2C(=O)CC(N(O)c3ccccc3)C2=O)cc1` (stereo unspecified), the activation was 20.8%.
The value for `COc1cc(NS(=O)(=O)c2ccccc2)ccc1-n1nc(C)cc1C` was 4.78%.
In the case of `CCCCn1c(SCC(=O)N2CCC(C(=O)OCC)CC2)nc2cc(S(N)(=O)=O)ccc21`, the activation is -6.49%.
`CC(=O)OCc1cc2cc(C)ccc2[nH]c1=O`: the activation is -12%.
As for `O=C(NC1CCN(Cc2ccccc2)CC1)c1ccccc1F`, the activation is -0.98%.
In the case of `C=C(C)Cn1c(SCC(=O)NCc2ccco2)nc2sc3c(c2c1=O)CCC3`, the activation is -21.3%.
For `COc1cccc(N(CC(=O)Nc2cccc(N(C)S(C)(=O)=O)c2)S(C)(=O)=O)c1`, the activation is -7.1%.
Regarding `O=C(Nc1ccc2c(c1)nc1n2CCCCC1)c1cc(S(=O)(=O)N2CCOCC2)ccc1Cl`, the activation is -3.59%.
The value for `COC(=O)CCSc1nccn1Cc1ccccc1` was -3.3%.
In the case of `CC1(C)CC(=O)C=C(NCCCN2CCCC2=O)C1` it was 48.7%; in that of `CS(=O)(=O)N(CC(=O)N1CCN(Cc2ccc3c(c2)OCO3)CC1)c1ccc2c(c1)OCO2`, -6.7%; in that of `COc1ccc(-c2nnc(SC(C)C#N)o2)cc1` (stereo unspecified), -2.02%.
In the case of `C=CCn1c(N)c(S(=O)(=O)c2cccs2)c2nc3ccccc3nc21` it was -13.8%; in that of `CCCSC1=C(C#N)C(c2ccccc2C)C(C(=O)OC)C(=O)N1` (stereo unspecified), -16.4%; in that of `Cc1ccc(S(=O)(=O)N2CCN(C(=O)CCC(=O)NC3CCCc4ccccc43)CC2)cc1` (stereo unspecified), -7.53%.
As for `CC(Cc1cccs1)NC(=O)NC1CCCCC1` (stereo unspecified), the activation is -0.56%.
The value for `O=C(COC(=O)c1ccc(Oc2ccccc2)cc1)Nc1nnc(-c2ccccc2)o1` was -9.15%; that for `CCn1nnc(NC(=O)c2c(OC)cccc2OC)n1` was 4.73%; that for `Cc1ccc(C(=O)CSc2nc3ccccc3c(=O)n2N)o1` was -3.06%.
In the case of `CCn1c(SCC(=O)NCC2CCCO2)nc2cc(S(=O)(=O)N3CCCCC3)ccc21` (stereo unspecified) it was -14.9%.
In the case of `CCCCNC(=O)CSc1nnc(-c2ccco2)n1C` it was -32.4%; in that of `CCOC(=O)c1ccccc1NC(=O)CC1Nc2ccccc2NC1=O` (stereo unspecified), -13.8%; in that of `CCOC(=O)C1CCCN(C(=O)c2cncc(Br)c2)C1` (stereo unspecified), -20.7%.
For `CCOC(=O)C(C)Oc1cccc2c(=O)n(CC(=O)N3CCc4ccccc43)ccc12` (stereo unspecified), the activation was 3.53%.
Consider `CCOC(=O)CC1C(=O)NCCN1C(=O)COc1ccc(Br)cc1C` (stereo unspecified), for which the activation was -21.1%.
With `C=CCn1c(N)c(C(=O)OCC(C)C)c2nc3ccccc3nc21`, the activation is -9.15%.
In the case of `Cc1ccc(S(=O)(=O)NCC(=O)OCC(=O)N2CCc3ccccc32)cc1`, the activation was -6.72%.
`CCc1c(C)sc(NC(=O)OC)c1C(=O)N1CCOCC1`: the activation is -9.88%.
The value for `COC(C)(C)[C@]12CC(O)(C(C)C)ON1[C@H]1CCCCC1N2O` (stereo partly specified) was -2.77%; that for `CCCc1nnc(NC(=O)CN2C(=O)c3ccccc3S2(=O)=O)s1` was -21.6%; that for `COCCn1nnnc1CN1CCC(NC(=O)Nc2cccc(OC)c2)CC1` was 2.44%.
The value for `O=C(O)c1ccc(NS(=O)(=O)c2cccc3nsnc23)cc1` was 1.35%.
For `COCCCNC(=O)c1c(F)c(F)c(F)c(F)c1F`, the activation was -31.9%.
The value for `CNC(=O)C1CC(=O)N(Cc2ccc3c(c2)OCO3)C(=Nc2ccc(F)cc2)S1` (stereo unspecified) was -16.6%; that for `Cn1c(=O)c2c(nc(CN3CCOCC3)n2Cc2ccccc2)n(C)c1=O` was -2.48%; that for `COc1ccccc1N1CCN(C(=O)Cn2nnc(-c3cccs3)n2)CC1` was -45%.
With `Cc1ccc(-c2noc(CCC(N)=O)n2)cc1`, the activation is 1.93%.
The value for `CCOc1ncccc1C(=O)OCc1cn2cc(Cl)ccc2n1` was 2.09%; that for `CCN(CC(=O)NC(C)C)C(=O)CCNC(=O)c1ccc(Cl)cc1` was 21%.
The value for `COc1cccc(N(CC(=O)Nc2cccc(F)c2)S(C)(=O)=O)c1` was 4.09%; that for `O=C(Nc1ccccc1)c1cccnc1Nc1ccccc1` was -10.1%; that for `CC(=NCc1ccco1)C1=C(O)c2ccccc2C1=O` was -41.5%.
On to `Cc1cc(N2CCN(Cc3ccc4c(c3)OCO4)CC2)n2ncnc2n1`, for which the activation is 4.34%.
In the case of `Cc1ccccc1NC(=O)c1cc(S(=O)(=O)N2CCOCC2)cs1` it was -11.8%; in that of `CCCCSc1nnc(-c2ccc(C)cc2)o1`, 65.5% (active).
The value for `Cc1ccc(OCc2nc(C#N)c(N3CCCC3)o2)cc1` was -34.7%.
In the case of `Cc1cc(NC(=O)COC(=O)c2ccc(F)c(S(=O)(=O)N3CCOCC3)c2)no1` it was -7.98%.
